Values joined by “and” are separate entries in the source; they are usually repeats but may differ in a detail not shown here. Identical values can stand only once. Results filed as inconclusive are left out. Where a call stands in place of a potency, no number is given. Values without a mark were called inactive. Active and inactive are the calls of the source. Unless noted, the call rests on the fitted dose curve; in most records, active means well fitted curve in the direction sought with a large enough effect; inconclusive means small, poorly fitted or top-dose-only effect, or another doubt; inactive means no such curve, though single readings can be large; an effect the other way counts as inactive or inconclusive.

Assay [1] can be described thus: S16 Schwann cell viability assay (CellTiter-Glo assay) (AID 624031).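 Further: cellular ATP luminescence as a viability measure; nearly all actives have a fitted effect of over 70% in size.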 The settings on record: S16 rat Schwann cells viability, 24 h; series mostly up to 57.5 µM. A digest of the protocol:
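Untransfected S16 rat Schwann cells; compound 24 h, 37 °C/5% CO2; CellTiter-Glo ATP luminescence. % activity vs no-cell wells and DMSO controls (0%); concentration-effect curves classed by r2, response magnitude, activity.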

A short description of assay [2]: S16 Schwann cell PMP22 intronic element firefly luciferase assay (AID 624032). Further: nearly all actives have a fitted effect of over 30% in size. Further: potency means the concentration at half of the fitted maximal effect. The conditions noted are these: S16 rat Schwann cells, PMP22 element FLuc, 24 h; series mostly up to 57.5 µM. A digest of the protocol: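 Rat S16 Schwann cells stably carrying a PMP22 intronic element-driven Fluc reporter were seeded overnight, then exposed to compounds for 24 h at 37 °C. Luminescence was normalized to PTC124 (positive control) and DMSO (0% activity).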

Assay [3] in a line: S16 Schwann cell PMP22 intronic element beta-lactamase assay (AID 624044; calls by dose curve; further: nearly all actives have a fitted effect of over 15% in size). The conditions noted are these: S16 rat Schwann cells, PMP22 element beta-lactamase FRET, 24 h; series mostly up to 38.3 µM. A digest of the protocol: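 Rat S16 Schwann cells with beta-Lac driven by a PMP22 intronic element, compound-treated 24 h at 37 °C. LiveBLAzer FRET B/G read: 460 nm normalized to potassium clavulanate vs DMSO; 535 nm FRET as viability; concentration-effect curves classified.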

Assay [4] in a line: qHTS assay for small molecule agonists of the antioxidant response element (ARE) signaling pathway (AID 651741; active means well fitted activation curve with a large enough effect in the signal ratio; the % refers to the signal ratio; further: potency means the concentration at half of the fitted maximal effect). The settings on record: HepG2 ARE-bla reporter, beta-lactamase FRET ratio, 16 h; series mostly up to 96 µM. A digest of the protocol:
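ARE-bla HepG2 cells (beta-lactamase reporter under ARE control) were plated at 2,000 cells/well, preincubated 5 h at 37 C/5% CO2, then treated with DMSO-dissolved compounds for 16 h at 37 C; LiveBLAzer B/G FRET substrate added, fluorescence read after 2 h at room temperature.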

Assay [5] can be described thus: qHTS assay for small molecule activators of the nuclear factor-kappa B (NF-kB) signaling pathway (AID 651749; active means well fitted activation curve with a large enough effect in the signal ratio; the % refers to the signal ratio). The conditions noted are these: NF-kB-bla ME-180 cells, beta-lactamase FRET ratio, 16 h; active compounds read high. In short, it runs like this: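 ME-180 cells stably carrying a beta-lactamase reporter under an NF-kB response element were exposed to compound or DMSO vehicle for 16 hr at 37C, 5% CO2. Pathway activation was read by FRET, since reporter expression disrupts FRET.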

A short description of assay [6]: qHTS assay for small molecule disruptors of the mitochondrial membrane potential - 1 hr assay (AID 651754; calls by dose curve; further: nearly all actives have a fitted effect of over 35% in size). The settings on record: series mostly up to 92.2 µM. In short, it runs like this:
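Steps: seed HepG2 cells and let attach overnight; pin-transfer compound or vehicle; incubate 1 hr at 37C; add Mito-MPS dye for 30 min; read two-channel fluorescence for monomer and aggregate forms.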

Assay [7] in a line: qHTS assay for small molecule disruptors of the mitochondrial membrane potential - 5 hr assay (AID 651755; calls by dose curve; further: nearly all actives have a fitted effect of over 40% in size). The settings on record: JC-1-type ratio dye; series mostly up to 92.2 µM. In short, it runs like this:
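HepG2 cells, attached overnight at 37C, were exposed to compound or DMSO for 5 hr at 37C, 5% CO2. Mito-MPS dye was then added for 30 min, and fluorescence read at 490/535 nm (monomers) and 540/590 nm (aggregates).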

For assay [8], the target named is Tumor necrosis factor (Homo sapiens) (UniProt P01375). The assay can be described thus: qHTS assay to identify small molecules that stimulate Tumor Necrosis Factor-alpha (TNF-alpha) secretion (AID 651757; active means well fitted curve in the direction sought with a large enough effect in the signal ratio; the % refers to the signal ratio). The conditions noted are these: Human cells, HTRF 665/615 ratio; series mostly up to 92.2 µM. In short, it runs like this:
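Secreted TNF-alpha from compound-treated THP-1 cells (17 hrs, 37 C) was quantified with a homogeneous time-resolved fluorescence antibody assay.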

Chain of Tumor necrosis factor (Homo sapiens) (P01375 whole entry, looked up): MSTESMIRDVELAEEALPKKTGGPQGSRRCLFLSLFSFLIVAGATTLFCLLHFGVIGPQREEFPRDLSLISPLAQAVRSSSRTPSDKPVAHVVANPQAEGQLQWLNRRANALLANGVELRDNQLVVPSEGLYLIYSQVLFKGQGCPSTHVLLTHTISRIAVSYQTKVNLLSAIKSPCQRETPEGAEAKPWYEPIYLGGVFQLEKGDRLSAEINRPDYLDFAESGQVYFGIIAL

Consider `Nc1c2c(nc3c1CCC3)CCCC2`, for which the result in assay [1] was inactive. Further, in assay [2], the Potency entry was “inactive”.

Take `COC(=O)c1cccnc1`: the result in assay [1] was inactive. Also, the Potency result in assay [2] is “inactive”.

For the compound `COc1ccccc1OC(=O)Oc1ccccc1OC`, the call in assay [1] was inactive. Besides, the Potency entry in assay [2] is “inactive”.

As for `CC(=O)N(CC(O)CO)c1c(I)c(C(=O)NCC(O)CO)c(I)c(C(=O)NCC(O)CO)c1I` (stereo unspecified), the outcome in assay [1] was inactive. Moreover, in assay [2], the Potency entry was “inactive”.

As to `CN1C(C)(C)CCCC1(C)C`, the result in assay [1] was inactive. For the same compound, the Potency entry in assay [2] was “inactive”.

Turning to `Cc1c(I)c(=O)n(-c2ccccc2)n1C`, the outcome in assay [1] was inactive. In addition, in assay [2], the Potency entry is “inactive”.

`CC(C)c1cc2c(cc1S(=O)(=O)O)[C@@]1(C)CCC[C@@](C)(C(=O)O)[C@@H]1CC2`: the call in assay [1] and in assay [3] was inactive. In assay [2], the Potency result is “inactive”.

Regarding `O=C(O)c1cc(=O)c2ccccc2o1`, the result in assay [1] was inactive. The Potency entry in assay [2] was “inactive”.

Take `CC(C)CCCC(C)CCCC(C)CCCCC(C)CCCC(C)CCCC(C)C` (stereo unspecified): the result in assay [1] was inactive. Further, the Potency result in assay [2] is “inactive”.

As for `COc1cc(C(=O)NCCCCCC(=O)O)cc(OC)c1OC`, in assay [1], the compound was called inactive. Moreover, the Potency entry in assay [2] was “inactive”.

As to `CC(C)(C)C(=O)OCOC(=O)[C@@H]1N2C(=O)[C@@H](NC(=O)[C@H](N)c3ccccc3)[C@H]2SC1(C)C`, the call in assay [1] and in assay [3] was inactive. The Potency result in assay [2] is “inactive”.

On to `CCCCCCCC(=O)OCC(O)CO` (stereo unspecified), for which the compound was called inactive in assay [1]. In addition, the Potency result in assay [2] is “inactive”.

Consider `CC(=O)Oc1cccc(O)c1`, for which the compound was classed as inactive in assay [1] and in assay [3]. Also, in assay [2], the Potency entry was “inactive”.

For the compound `Cn1c([N+](=O)[O-])cnc1COC(N)=O`, the outcome in assay [1] was inactive. Besides, in assay [2], the Potency result was “inactive”.

As to `CNCc1ccccc1`, the compound was classed as inactive in assay [1]. Besides, in assay [2], the Potency entry was “inactive”.

With `O[C@@H]1CO[C@H]2[C@@H]1OC[C@@H]2O`, the result in assay [1] was inactive. Also, the Potency result in assay [2] is “inactive”.

With `CCOc1ccc(C(=O)OCCN(CC)CC)cc1`, in assay [1], the compound was called inactive. Moreover, the Potency entry in assay [2] is “inactive”.

As to `c1ccc2[nH]ccc2c1`, the compound was classed as inactive in assay [1] and in assay [3]. Also, in assay [2], the Potency result was “inactive”.

For `CCOc1cc(NC(C)=O)ccc1C(=O)OC`, the call in assay [1] and in assay [3] was inactive. The Potency entry in assay [2] was “inactive”.

`Cn1c(=O)c2c(ncn2CCO)n(C)c1=O`: the result in assay [1] was inactive. The Potency entry in assay [2] was “inactive”.

As to `OCc1ccc(Cl)cc1Cl`, the compound was called inactive in assay [1] and in assay [3]. In assay [2], the Potency result is “inactive”.

As to `Cc1cccc(C)c1NC(=O)CC12CCCN1CCC2`, the call in assay [1] was inactive. Moreover, the Potency entry in assay [2] is “inactive”.

Regarding `Cc1onc(-c2ccccc2)c1-c1ccc(S(N)(=O)=O)cc1`, the outcome in assay [1] was inactive. Also, in assay [2], the Potency result was “inactive”.

As for `CC(N)CCCC(C)(C)O` (stereo unspecified), the compound was called inactive in assay [1]. The Potency result in assay [2] is “inactive”.

As to `O=S1(=O)OC(c2ccc(O)cc2)(c2ccc(O)cc2)c2ccccc21`, the compound was called inactive in assay [1] and in assay [3]. Moreover, the Potency in assay [2] is 10.2 µM (active).

For `CCCOC(=O)c1ccc(N)cc1`, the result in assay [1] and in assay [3] was inactive. Also, the Potency entry in assay [2] was “inactive”.

On to `O=C(O)Cc1cn(-c2ccccc2)nc1-c1ccc(Cl)cc1`, for which the compound was called inactive in assay [1]. Further, in assay [2], the Potency result is “inactive”.

With `O=C(O)c1ccc[n+]([O-])c1`, the outcome in assay [1] was inactive. Also, the Potency result in assay [2] was “inactive”.

Take `CCN1CC(CCN2CCOCC2)C(c2ccccc2)(c2ccccc2)C1=O` (stereo unspecified): the compound was classed as inactive in assay [1] and in assay [3]. For the same compound, the Potency entry in assay [2] was “inactive”.

For the compound `CCCCCCCCCCCCCCCCC(C(=O)O)C(O)(CC(=O)O)C(=O)O` (stereo unspecified), the compound was called inactive in assay [1] and in assay [3]. The Potency result in assay [2] was “inactive”.

As to `COc1ccc(NS(=O)(=O)c2ccc(N)cc2)nn1`, the compound was called inactive in assay [1] and in assay [3]. The Potency result in assay [2] is “inactive”.

In the case of `CCc1nnc(NS(=O)(=O)c2ccc(N)cc2)s1`, the call in assay [1] and in assay [3] was inactive. In addition, the Potency result in assay [2] was “inactive”.

Take `Cc1c(C)c2c(c(C)c1OC(=O)c1cccnc1)CC[C@@](C)(CCC[C@H](C)CCC[C@H](C)CCCC(C)C)O2`: the compound was called inactive in assay [1]. Also, the Potency result in assay [2] was “inactive”.

As for `CCCCCCCCCCC(CO)CCCCCCCC` (stereo unspecified), the compound was called inactive in assay [1]. The Potency result in assay [2] was “inactive”.

`CC(C)C[C@@H](N)C(=O)O`: the call in assay [1] and in assay [3] was inactive. Besides, the Potency result in assay [2] was “inactive”.

In the case of `O=C(O)COC(=O)Cc1ccccc1Nc1c(Cl)cccc1Cl`, the call in assay [1] was inactive. Further, the Potency entry in assay [2] is “inactive”.

With `Cc1ccc(S(=O)(=O)NC(=O)NC2CCCCCCC2)cc1`, the outcome in assay [1] and in assay [3] was inactive. Besides, the Potency entry in assay [2] is “inactive”.

As to `CC(C)CCOC(=O)c1ccc(N(C)C)cc1`, the outcome in assay [1] was inactive. In assay [2], the Potency entry is “inactive”.

Turning to `COC(=O)c1ccccc1C(=O)c1ccc(OCCN2CCCCC2)cc1`, the result in assay [1] was inactive. In assay [2], the Potency result is “inactive”.

As to `CC(=O)OC[C@H]1O[C@@](COC(C)=O)(O[C@H]2O[C@H](COC(C)=O)[C@@H](OC(C)=O)[C@H](OC(C)=O)[C@H]2OC(C)=O)[C@@H](OC(C)=O)[C@@H]1OC(C)=O`, in assay [1], the call was inactive. Moreover, in assay [2], the Potency entry is “inactive”.

Turning to `NNc1nnc(NN)c2ccccc12`, the compound was called inactive in assay [1] and in assay [3]. The Potency result in assay [2] is “inactive”.

With `Cc1cc(O)cc(C)c1Cl`, the call in assay [1] and in assay [3] was inactive. Also, the Potency entry in assay [2] is “inactive”. For the same compound, the Potency in assay [4] is 10.9 µM (active). Besides, the activation in assay [5] is -0.418%.

`Cc1cccc(Nc2ccccc2C(=O)O)c1C`: the compound was called inactive in assay [1]. For the same compound, in assay [2], the Potency result is “inactive”. In assay [4], the Potency was 61.1 µM (active).

Consider `CCN(CC)CC1CCCCN1CC(=O)N1c2ccccc2C(=O)Nc2cccnc21` (stereo unspecified), for which the compound was called inactive in assay [1] and in assay [3]. Besides, in assay [2], the Potency result was “inactive”.

For the compound `Cc1c(N(C)C)c(=O)n(-c2ccccc2)n1C`, the compound was called inactive in assay [1], in assay [3] and in assay [8]. Also, the Potency result in assay [2], in assay [4], in assay [6] and in assay [7] was “inactive” each time. Also, in assay [5], the activation was 1.01% and 2.73%.

The values above are taken from PubChem BioAssay (NCATS).
